# PubChem BioAssay (NCATS)
# Where “and” joins values, the source holds several entries; their conditions need not be identical. Identical values can stand only once. Inconclusive results are not listed. A call without a number means that no potency is given here. Some compounds were tested as several samples or in several runs, with calls that do not always agree. Calls of active or inactive are those of the source. Unless noted, the call rests on the fitted dose curve; in most records, active means well fitted curve in the direction sought with a large enough effect; inconclusive means small, poorly fitted or top-dose-only effect, or another doubt; inactive means no such curve, though single readings can be large; an effect the other way counts as inactive or inconclusive.
# Assays:
# [1] = Primary qHTS for small molecule stabilizers of the endoplasmic reticulum resident proteome: Secreted ER Calcium Modulated Protein (SERCaMP) assay (AID 1508630)
# Method in brief: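 GLuc-SERCaMP-expressing SH-SY5Y cells, pretreated 16 h with compound, are challenged with thapsigargin to empty ER calcium stores; after 4 h, coelenterazine is added directly to the medium and luminescence is imaged.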
# [2] = A High-Content qHTS Against Drug Library for the Identification of Small Molecules that Inhibit DYT1 Early Onset Primary Dystonia-Associated Cell Pathology (AID 1645839; calls by dose curve; further: series mostly up to about 46 µM)
# Method in brief: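 Readout: %pathology, the punctate EGFP-TorsinA distribution from imaging, as the primary channel and cell count as the toxicity counterscreen. HEK293 Flp-In cells expressing delE TorsinA were induced with tetracycline and treated with compound for 48 h.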
# [3] = Primary qHTS for inhibitors of nuclear receptor binding SET domain protein 2 (NSD2) in an isogenic RCH-ACV NSD2 p.E1099K mutant (9B) (AID 1645876); further: nearly all actives have a fitted effect of over 70% in size; further: potency means the concentration at half of the fitted maximal effect
# [4] = Primary qHTS for inhibitors of nuclear receptor binding SET domain protein 2 (NSD2) in an RCH-ACV wild type WT cells (2C) (AID 1645877); further: nearly all actives have a fitted effect of over 70% in size; further: potency means the concentration at half of the fitted maximal effect
# [5] = target: Cytochrome P450 2D6 (Homo sapiens) (UniProt P10635); assay: Cytochrome P450 family 2 subfamily D member 6 (CYP2D6) small molecule antagonists: luciferase biochemical (cell-free) qHTS assay (AID 1645840; active means well fitted curve in the direction sought with a large enough effect in the repeat runs; an effect the other way counts as inactive or inconclusive; further: series mostly up to about 57 µM; nearly all actives have a fitted effect of over 55% in size)
# Sequence of Cytochrome P450 2D6 (Homo sapiens) (P10635 whole entry, looked up): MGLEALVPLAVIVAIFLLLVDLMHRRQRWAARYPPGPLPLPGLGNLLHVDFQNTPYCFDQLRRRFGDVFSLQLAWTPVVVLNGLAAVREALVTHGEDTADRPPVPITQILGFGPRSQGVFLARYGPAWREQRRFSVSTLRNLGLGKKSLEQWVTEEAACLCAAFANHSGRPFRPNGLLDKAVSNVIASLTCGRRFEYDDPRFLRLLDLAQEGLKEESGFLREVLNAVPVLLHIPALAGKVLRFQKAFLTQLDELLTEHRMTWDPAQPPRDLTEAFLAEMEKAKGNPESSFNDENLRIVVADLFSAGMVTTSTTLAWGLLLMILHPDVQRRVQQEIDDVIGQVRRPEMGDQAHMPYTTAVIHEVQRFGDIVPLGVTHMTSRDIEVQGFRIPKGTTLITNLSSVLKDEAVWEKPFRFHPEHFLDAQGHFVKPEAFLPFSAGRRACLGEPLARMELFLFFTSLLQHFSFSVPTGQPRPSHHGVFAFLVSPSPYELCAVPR
# Method in brief: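 P450-Glo luminescent screen: recombinant CYP2D6 enzyme–proluciferin substrate mix preincubated with compound 10 min at room temperature, then NADPH regeneration added for 1 h at room temperature. Detection reagent added for 20 min; luciferin light read as relative luminescence units.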
# [6] = target: Cytochrome P450 2C9 (Homo sapiens) (UniProt P11712); assay: Cytochrome P450 family 2 subfamily C member 9 (CYP2C9) small molecule antagonists: luciferase biochemical (cell-free) qHTS assay (AID 1645842; active means well fitted curve in the direction sought with a large enough effect in the repeat runs; an effect the other way counts as inactive or inconclusive; further: nearly all actives have a fitted effect of over 55% in size; further: potency means the concentration at half of the fitted maximal effect; on activity change, negative = inhibition: series mostly up to about 57 µM)
# Sequence of Cytochrome P450 2C9 (Homo sapiens) (P11712 whole entry, looked up): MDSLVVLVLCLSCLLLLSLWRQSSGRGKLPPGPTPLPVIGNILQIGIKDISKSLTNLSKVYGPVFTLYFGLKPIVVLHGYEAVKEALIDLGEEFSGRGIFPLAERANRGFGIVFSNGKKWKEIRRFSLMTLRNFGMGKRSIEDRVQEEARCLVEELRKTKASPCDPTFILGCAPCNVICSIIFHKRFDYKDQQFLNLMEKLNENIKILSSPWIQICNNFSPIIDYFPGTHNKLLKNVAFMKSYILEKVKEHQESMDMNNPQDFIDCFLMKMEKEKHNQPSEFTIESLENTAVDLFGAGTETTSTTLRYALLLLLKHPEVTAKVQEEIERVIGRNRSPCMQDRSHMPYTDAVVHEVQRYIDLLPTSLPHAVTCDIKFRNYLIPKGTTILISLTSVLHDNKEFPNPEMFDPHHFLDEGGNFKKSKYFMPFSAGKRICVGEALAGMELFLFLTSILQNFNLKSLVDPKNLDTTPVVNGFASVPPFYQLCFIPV
# Method in brief: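 Luminescence, after 20 min with luciferin detection reagent, reflected CYP2C9 turnover during a 1 h NADPH-driven reaction at 37C. Enzyme-substrate mix contained 0.4% bovine serum albumin and was preincubated with compound 10 min at room temperature.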
# [7] = target: Cytochrome P450 3A4 (Homo sapiens) (UniProt P08684); assay: Cytochrome P450 family 3 subfamily A member 4 (CYP3A4) small molecule antagonists: luciferase qHTS assay (AID 1645841; active means well fitted curve in the direction sought with a large enough effect in the repeat runs; an effect the other way counts as inactive or inconclusive; further: nearly all actives have a fitted effect of over 45% in size)
# Sequence of Cytochrome P450 3A4 (Homo sapiens) (P08684 whole entry, looked up): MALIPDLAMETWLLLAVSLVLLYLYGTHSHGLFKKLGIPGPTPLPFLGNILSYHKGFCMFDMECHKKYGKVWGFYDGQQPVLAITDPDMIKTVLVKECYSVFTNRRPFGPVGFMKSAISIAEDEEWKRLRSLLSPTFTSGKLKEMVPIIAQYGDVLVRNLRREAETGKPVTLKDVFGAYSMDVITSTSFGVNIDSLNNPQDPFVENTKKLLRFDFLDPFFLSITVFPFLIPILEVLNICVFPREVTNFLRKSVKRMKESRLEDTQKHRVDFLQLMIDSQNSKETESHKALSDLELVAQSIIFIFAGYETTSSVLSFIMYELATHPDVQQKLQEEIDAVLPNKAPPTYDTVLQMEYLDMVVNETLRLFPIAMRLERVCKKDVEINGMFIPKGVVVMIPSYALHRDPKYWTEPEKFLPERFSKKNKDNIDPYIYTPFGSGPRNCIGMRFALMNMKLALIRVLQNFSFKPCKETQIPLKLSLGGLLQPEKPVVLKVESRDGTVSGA
# Method in brief: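 P450-Glo CYP3A4 enzyme with proluciferin substrate was preincubated with DMSO-dissolved compounds for 10 min at room temperature. NADPH regeneration solution started a 1 h reaction. Detection reagent stopped it, and luminescence was read after 20 min.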
# [8] = target: N-terminal Xaa-Pro-Lys N-methyltransferase 1 (Homo sapiens) (UniProt Q9BV86); assay: Confirmatory qHTS for Inhibitors of N-terminal methyltransferase 1 (NTMT1): MTaseGlo Assay (AID 1645874);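 further: luminescence from SAH made as NTMT1 methylates SPKRIA peptide using SAM; series mostly up to about 100 µM; nearly all actives have a fitted effect of over 65% in size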
# Sequence of N-terminal Xaa-Pro-Lys N-methyltransferase 1 (Homo sapiens) (Q9BV86 whole entry, looked up): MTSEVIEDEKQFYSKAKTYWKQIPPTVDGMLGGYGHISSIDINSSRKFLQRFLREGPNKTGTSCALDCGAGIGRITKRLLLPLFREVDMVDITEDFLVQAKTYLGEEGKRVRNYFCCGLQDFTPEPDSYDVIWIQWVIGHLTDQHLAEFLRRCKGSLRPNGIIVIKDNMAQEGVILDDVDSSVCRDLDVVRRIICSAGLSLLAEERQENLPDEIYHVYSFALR
# Method in brief: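 NTMT1 (125 nM) preincubated 15 min with compound and 100 uM SAM, then 1 uM SPKRIA peptide added for 30 min at room temperature. SAH detected by MTase-Glo luminescence; normalized to no-enzyme and DMSO controls, fitted to 4-parameter Hill.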
# [9] = target: Papain (Carica papaya) (UniProt P00784); assay: Primary qHTS assay for inhibitors of the protease papain (AID 1645873);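 further: papain turnover of Z-FR-AMC read as the AMC fluorescence gain over 10 min; series mostly up to about 50 µM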
# Sequence of Papain (Carica papaya) (P00784 whole entry, looked up): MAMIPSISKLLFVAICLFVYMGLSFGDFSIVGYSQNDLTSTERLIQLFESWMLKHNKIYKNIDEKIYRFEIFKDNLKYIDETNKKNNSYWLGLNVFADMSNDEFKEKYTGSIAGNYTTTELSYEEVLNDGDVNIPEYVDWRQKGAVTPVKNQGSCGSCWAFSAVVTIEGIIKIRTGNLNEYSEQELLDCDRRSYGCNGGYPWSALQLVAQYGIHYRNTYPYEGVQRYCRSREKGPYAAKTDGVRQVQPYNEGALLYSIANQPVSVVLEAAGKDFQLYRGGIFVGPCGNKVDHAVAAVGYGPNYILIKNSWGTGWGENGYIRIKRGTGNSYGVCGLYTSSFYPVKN
compound,measurement,setting,value
COc1nc(N)nc2c1ncn2[C@@H]1O[C@H](CO)[C@@H](O)[C@@H]1O,Potency,[1],inactive
same,Potency,[2],inactive
same,Potency,[3],5.31 µM (active)
same,Potency,[4],6.68 µM (active)
COc1cc(NS(=O)(=O)c2ccc(N)cc2)nc(OC)n1,Potency,[1],inactive
same,Potency,[2],inactive
same,Potency,[5],inactive
same,Potency,[3],inactive
same,Potency,[4],inactive
CCN(C)C(=O)Oc1cccc([C@H](C)N(C)C)c1,Potency,[1],inactive
same,Potency,[2],inactive
same,Potency,[3],inactive
same,Potency,[4],inactive
CC(C)Cn1cnc2c(N)nc3ccccc3c21,Potency,[1],inactive
same,Potency,[2],inactive
same,Potency,[6],inactive
same,Potency,[3],inactive
same,Potency,[4],inactive
O=P(O)(O)C(O)(Cc1cccnc1)P(=O)(O)O,Potency,[1],inactive
same,Potency,[2],inactive
same,Potency,[6],inactive
same,Potency,[3],inactive
same,Potency,[4],inactive
CCCc1cc(C(N)=S)ccn1,Potency,[1],inactive
same,Potency,[2],inactive
same,Potency,[6],inactive
same,Potency,[3],inactive
same,Potency,[4],inactive
COC(c1ccccc1)(c1ccccc1)[C@H](Oc1nc(C)cc(C)n1)C(=O)O,Potency,[1],inactive
same,Potency,[2],inactive
same,Potency,[6],inactive
same,Potency,[3],inactive
same,Potency,[4],inactive
CS(=O)(=O)c1ccc([C@@H](O)[C@@H](CO)NC(=O)C(Cl)Cl)cc1,Potency,[1],inactive
same,Potency,[2],inactive
same,Potency,[3],inactive
CCn1cc(C(=O)O)c(=O)c2cc(F)c(N3CCN(C)CC3)cc21,Potency,[1],inactive
same,Potency,[2],inactive
same,Potency,[3],inactive
same,Potency,[4],inactive
O=NN(CCCl)C(=O)NC1CCCCC1,Potency,[1],inactive
same,Potency,[2],inactive
same,outcome,[7],inactive
same,Potency,[6],inactive
same,Potency,[3],inactive
same,Potency,[4],inactive
CCc1cc(C(N)=S)ccn1,Potency,[1],inactive
same,Potency,[2],inactive
same,Potency,[8],inactive
same,Potency,[3],inactive
same,Potency,[4],inactive
COc1cnc(NS(=O)(=O)c2ccc(N)cc2)nc1,Potency,[1],inactive
same,Potency,[2],inactive
same,Potency,[5],inactive
same,Potency,[3],inactive
same,Potency,[4],inactive
N[C@@H](C(=O)N[C@@H]1C(=O)N2C(C(=O)O)=C(Cl)CS[C@H]12)c1ccccc1,Potency,[1],inactive
same,"% pathology change, negative = correction",[2],10.3% [at 9.22 µM] (inactive)
same,"activity change, negative = inhibition",[6],11.4% [at 11.5 µM] (inactive)
same,outcome,[3],inactive [at 9.23 µM]
same,"activity change, negative = cell killing",[4],-2.72% [at 9.23 µM] (inactive)
COc1cc2c(Nc3ccc(Br)cc3F)ncnc2cc1OCC1CCN(C)CC1,Potency,[1],inactive
same,Potency,[2],inactive
same,Potency,[5],inactive
same,Potency,[3],inactive and 3.65 µM (active) and 13.2 µM (active)
same,Potency,[4],5.15 µM (active) and 16.6 µM (active)
COc1cc([C@@H]2c3cc4c(cc3[C@H](O)[C@H]3COC(=O)[C@H]23)OCO4)cc(OC)c1OC,Potency,[1],inactive
same,Potency,[2],inactive
same,Potency,[3],7.5 nM (active) and 37.2 nM (active)
same,Potency,[4],6 nM (active) and 29.5 nM (active)
CCCN[C@H]1CCc2nc(N)sc2C1,Potency,[1],inactive
same,Potency,[2],inactive
same,Potency,[6],inactive
same,Potency,[3],inactive
same,Potency,[4],inactive
O=C(O)CSCC(=O)NC1CCSC1=O (configuration not stated),Potency,[1],inactive
same,Potency,[2],inactive
same,Potency,[3],inactive
same,Potency,[4],inactive
CC(C)OC(=O)OCOP(=O)(CO[C@H](C)Cn1cnc2c(N)ncnc21)OCOC(=O)OC(C)C,Potency,[1],inactive
same,Potency,[2],inactive
same,Potency,[6],inactive
same,Potency,[3],inactive
same,Potency,[4],inactive
CC(C(=O)O)c1ccc2c(c1)CC(=O)c1ccccc1S2 (configuration not stated),Potency,[1],inactive
same,Potency,[2],inactive
same,Potency,[3],inactive
same,Potency,[4],inactive
CCCc1nc(C)c2c(=O)[nH]c(-c3cc(S(=O)(=O)N4CCN(CC)CC4)ccc3OCC)nn12,Potency,[1],inactive
same,Potency,[2],inactive
same,Potency,[5],inactive
same,Potency,[3],inactive
same,Potency,[4],inactive
CCC(=O)O[C@]1(C(=O)SCF)[C@H](C)C[C@H]2[C@@H]3C[C@H](F)C4=CC(=O)C=C[C@]4(C)[C@@]3(F)[C@@H](O)C[C@@]21C,Potency,[1],inactive
same,Potency,[2],inactive
same,Potency,[5],inactive
same,Potency,[4],inactive
Cc1cccc(Nc2ccncc2S(=O)(=O)NC(=O)NC(C)C)c1,Potency,[1],inactive
same,Potency,[2],inactive
same,Potency,[3],inactive
same,Potency,[4],inactive
CNS(=O)(=O)CCc1ccc2[nH]cc(C3CCN(C)CC3)c2c1,Potency,[1],inactive
same,Potency,[2],inactive
same,Potency,[6],inactive
same,Potency,[9],inactive
same,Potency,[3],inactive
same,Potency,[4],inactive
COc1cc(NCc2ccc3nc(N)nc(N)c3c2C)cc(OC)c1OC,Potency,[1],inactive
same,Potency,[2],inactive
same,Potency,[6],12.3 µM (active)
same,Potency,[3],13.3 nM (active) and 1.05 µM (active)
same,Potency,[4],15 nM (active) and 1.18 µM (active)
CCn1cc(C(=O)O)c(=O)c2cc(F)c(N3CCNCC3)cc21,Potency,[1],inactive
same,Potency,[2],inactive
same,Potency,[3],inactive
same,Potency,[4],inactive
CNNCc1ccc(C(=O)NC(C)C)cc1,Potency,[1],inactive
same,Potency,[2],inactive
same,Potency,[5],inactive
same,Potency,[3],inactive
same,Potency,[4],inactive
Cn1c(=O)c2c(ncn2CC(O)CO)n(C)c1=O (configuration not stated),Potency,[1],inactive
same,Potency,[2],inactive
same,Potency,[3],inactive
same,Potency,[4],inactive
CC[C@H](C)C(=O)O[C@H]1C[C@@H](C)C=C2C=C[C@H](C)[C@H](CC[C@@H]3C[C@@H](O)CC(=O)O3)[C@H]21,Potency,[1],inactive
same,Potency,[2],inactive
same,Potency,[3],16.8 µM (active) and 10.5 µM (active)
same,Potency,[4],8.33 µM (active)
CC(=O)[C@H]1CC[C@H]2[C@@H]3CC=C4C[C@@H](O)CC[C@]4(C)[C@H]3CC[C@]12C,Potency,[1],inactive
same,Potency,[2],inactive
same,Potency,[5],inactive
same,Potency,[3],inactive
same,Potency,[4],inactive
Cc1onc(-c2ccccc2Cl)c1C(=O)N[C@@H]1C(=O)N2[C@@H]1SC(C)(C)[C@@H]2C(=O)O,Potency,[1],inactive
same,Potency,[2],inactive
same,Potency,[3],inactive
same,Potency,[4],inactive
CC(C)OC(=O)C(C(=O)OC(C)C)=C1SC=CS1,Potency,[1],inactive
same,Potency,[2],inactive
same,Potency,[3],inactive
same,Potency,[4],inactive
